The nature of experiment [1]: ATG_PBREM_CIS: Attagene CIS-FACTORIAL HepG2 Assay for human Phenobarbital-responsive Enhancer Module (PBREM) (AID 2282955). Particulars: HepG2 PBREM cis-reporter, Attagene multiplexed transcription; actives raise or lower the signal. The method in brief:
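Transfected liver-derived HepG2 cells exposed 24 h; PBREM reporter transcript quantified via RT-PCR and capillary electrophoresis, with activity in either direction referenced to DMSO.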

In experiment [2] the target is Paired box protein Pax-6 (Homo sapiens) (UniProt P26367). Briefly: ATG_Pax6_CIS: Attagene CIS-FACTORIAL HepG2 Assay for human Paired Box 6 (PAX6) (AID 2282956). The following applies: HepG2 CIS-FACTORIAL PAX6 reporter transcription, RNA readout; actives raise or lower the signal. In a few lines: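 Values derive from bidirectional curve fitting of reporter mRNA signal relative to DMSO. HepG2 cells bearing transfected cis-regulated MRTUs were exposed for 24 h; transcripts were read by RT-PCR and capillary electrophoresis.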
Sequence of Paired box protein Pax-6 (Homo sapiens) (P26367 whole entry, looked up): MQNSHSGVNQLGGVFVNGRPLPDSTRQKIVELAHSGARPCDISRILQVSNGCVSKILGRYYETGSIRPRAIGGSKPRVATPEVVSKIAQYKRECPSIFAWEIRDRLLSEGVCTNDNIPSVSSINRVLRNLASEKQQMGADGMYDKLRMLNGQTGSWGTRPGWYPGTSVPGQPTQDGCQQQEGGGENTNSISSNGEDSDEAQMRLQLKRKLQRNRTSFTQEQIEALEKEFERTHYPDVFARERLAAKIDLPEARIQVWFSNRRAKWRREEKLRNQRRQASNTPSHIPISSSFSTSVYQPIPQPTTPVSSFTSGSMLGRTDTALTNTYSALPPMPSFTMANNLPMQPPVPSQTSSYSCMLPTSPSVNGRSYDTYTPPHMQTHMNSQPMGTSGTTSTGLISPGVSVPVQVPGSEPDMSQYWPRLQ

Experiment [3] can be described thus: ATG_PXRE_CIS: Attagene CIS-FACTORIAL HepG2 Assay for human Pregnane X Receptor Element (PXRE) (AID 2282957). Particulars: HepG2 Attagene CIS-FACTORIAL PXRE reporter, mRNA; actives raise or lower the signal. In a few lines: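 Endogenous transcription factor activity in HepG2 was gauged through induction of reporter mRNA driven by a cis-regulating promoter element, sampled 24 h post-treatment. Activity was fitted in both directions against DMSO negative control.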

Experiment [4] in a line: ATG_PPRE_CIS: Attagene CIS-FACTORIAL HepG2 Assay for human Peroxisome Proliferator-activated Response Element (PPRE) (AID 2282958). Particulars: HepG2 PPRE cis-element reporter, Attagene transcription factor profiling; actives raise or lower the signal. The method in brief: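 Measured endpoint: PPRE-controlled reporter mRNA, detected by RT-PCR and capillary electrophoresis fluorescence, from transiently transfected HepG2 cells 24 h after dosing. Curves fitted in both directions using DMSO baseline.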

Experiment [5] can be described thus: ATG_RORE_CIS: Attagene CIS-FACTORIAL HepG2 Assay for human RAR-related Orphan Receptor Element (RORE) (AID 2282959). Particulars: HepG2 Attagene cis-factorial RORE reporter, mRNA; actives raise or lower the signal. The method in brief: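 Transiently transfected HepG2 reporter cells were treated 24 h. Reporter transcripts were detected by RT-PCR and capillary electrophoresis, with bidirectional fitting against DMSO.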

A short description of experiment [6]: ATG_Sox_CIS: Attagene CIS-FACTORIAL HepG2 Assay for human SRY-box transcription factor (SOX) (AID 2282960). Particulars: HepG2 Attagene cis-factorial SOX reporter, mRNA; actives raise or lower the signal. The method in brief: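 Gain- or loss-of-signal endpoint, fitted bidirectionally with DMSO as negative control. Based on reporter mRNA from transfected HepG2 cells harvested 24 h post-treatment and quantified via RT-PCR and capillary electrophoresis.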

The target of experiment [7] is Transcription factor Sp1 (Homo sapiens) (UniProt P08047). Put plainly: ATG_Sp1_CIS: Attagene CIS-FACTORIAL HepG2 Assay for human Specificity Protein 1 (Sp1) (AID 2282961). The following applies: HepG2 Sp1 cis-reporter transcription, actives raise or lower the signal. The method in brief: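 Endpoint reflects endogenous Sp1 transcriptional activity, not an exogenous fusion protein: HepG2 cells with transfected cis-regulated reporters, 24 h dosing, RT-PCR/capillary electrophoresis mRNA read-out, DMSO-normalised bidirectional fit.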
Sequence of Transcription factor Sp1 (Homo sapiens) (P08047 whole entry, looked up, the tested form may be a part): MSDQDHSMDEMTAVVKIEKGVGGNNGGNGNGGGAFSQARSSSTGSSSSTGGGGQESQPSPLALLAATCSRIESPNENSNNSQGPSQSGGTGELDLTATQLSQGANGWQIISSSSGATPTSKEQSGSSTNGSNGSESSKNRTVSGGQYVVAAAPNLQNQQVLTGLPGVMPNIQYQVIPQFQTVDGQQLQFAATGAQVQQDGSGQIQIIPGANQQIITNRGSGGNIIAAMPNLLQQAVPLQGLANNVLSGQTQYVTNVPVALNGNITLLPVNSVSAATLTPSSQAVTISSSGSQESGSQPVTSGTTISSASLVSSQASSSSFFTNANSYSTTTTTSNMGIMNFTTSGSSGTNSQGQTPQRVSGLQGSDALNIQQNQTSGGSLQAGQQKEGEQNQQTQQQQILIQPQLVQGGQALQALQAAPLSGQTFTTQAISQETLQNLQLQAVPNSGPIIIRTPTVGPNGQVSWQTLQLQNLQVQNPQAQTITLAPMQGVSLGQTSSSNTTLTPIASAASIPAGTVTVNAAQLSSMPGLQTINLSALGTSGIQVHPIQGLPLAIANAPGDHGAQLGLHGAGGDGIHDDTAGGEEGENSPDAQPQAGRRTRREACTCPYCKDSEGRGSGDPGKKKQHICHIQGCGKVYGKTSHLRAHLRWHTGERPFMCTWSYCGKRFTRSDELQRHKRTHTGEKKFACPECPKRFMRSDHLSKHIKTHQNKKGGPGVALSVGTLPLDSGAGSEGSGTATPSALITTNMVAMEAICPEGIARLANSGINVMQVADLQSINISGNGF

The nature of experiment [8]: ATG_SREBP_CIS: Attagene CIS-FACTORIAL HepG2 Assay for human Sterol Regulatory Element Binding (SREBP) (AID 2282962). The following applies: HepG2 Attagene cis-factorial SREBP reporter, mRNA; actives raise or lower the signal. The method in brief: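 Values derive from bidirectional curve fitting with DMSO as baseline. The underlying measurement is reporter mRNA from cis-element-regulated units in transiently transfected HepG2, quantified by RT-PCR and capillary electrophoresis after 24 h exposure.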

Experiment [9] addresses Signal transducer and activator of transcription 3 (Homo sapiens) (UniProt P40763). Put plainly: ATG_STAT3_CIS: Attagene CIS-FACTORIAL HepG2 Assay for human Signal Transducer and Activator of Transcription 3 (STAT3) (AID 2282963). The following applies: HepG2, Attagene cis-factorial STAT3 reporter transcription; actives raise or lower the signal. The method in brief: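 Cis-factorial format: endogenous transcription factors in HepG2 drive transfected reporter units. After 24 h treatment, reporter RNA was reverse-transcribed, amplified, FAM-labelled and HpaI-digested before CE analysis; activity scored in both directions against DMSO.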

Experiment [10] is described as follows: ATG_TA_CIS: Attagene CIS-FACTORIAL HepG2 Assay for human TA Basal Promoter (AID 2282964). Particulars: HepG2 Attagene CIS-factorial TA basal promoter reporter; actives raise or lower the signal. The method in brief: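 Read-out: fluorescent reporter-transcript fragments resolved by capillary electrophoresis after RT-PCR and HpaI digestion. Source: HepG2 cells carrying transiently transfected multi-reporter cis constructs, treated 24 h. Endpoint fitted bidirectionally relative to DMSO.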

Experiment [11] is described as follows: ATG_TCF_b_cat_CIS: Attagene CIS-FACTORIAL HepG2 Assay for human T-Cell-Factor with beta-catenin (TCF/b-cat) (AID 2282965). Particulars: HepG2 TCF/beta-catenin cis-reporter transcription, actives raise or lower the signal. The method in brief:
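Endogenous TCF/LEF activity read as reporter transcript level via RT-PCR and capillary electrophoresis fluorescence in transfected HepG2, 24 h exposure; gain or loss of signal fitted against DMSO controls.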

A short description of experiment [12]: ATG_TAL_CIS: Attagene CIS-FACTORIAL HepG2 Assay for human TAL Basal Promoter (AID 2282966).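 Also: background control endpoint measuring basal TAL promoter reporter mRNA not a specific factor.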 Particulars: HepG2 Attagene cis-factorial TAL promoter reporter; actives raise or lower the signal. The method in brief: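 Endogenous transcription-factor activity is sensed in HepG2 cells through transfected cis-promoter reporter constructs. After 24 h dosing, reporter transcripts are quantified by RT-PCR and capillary electrophoresis. Gain or loss of signal is fitted relative to DMSO.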

Experiment [13] can be described thus: ATG_TGFb_CIS: Attagene CIS-FACTORIAL HepG2 Assay for human Transforming Growth Factor (TGF) (AID 2282967). The following applies: HepG2 Attagene CIS TGFb reporter, mRNA transcription; actives raise or lower the signal. The method in brief:
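Transient MRTU transfection of HepG2 (FuGene 6). Dose 24 h. TriZol RNA, oligo(dT) RT, PCR, 6-FAM primer extension, HpaI cut, CE. Bidirectional fit, DMSO = baseline.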

Experiment [14] can be described thus: ATG_VDRE_CIS: Attagene CIS-FACTORIAL HepG2 Assay for human Vitamin D Receptor Element (VDRE) (AID 2282968). The following applies: HepG2 VDRE cis-reporter transcription, actives raise or lower the signal. The method in brief:
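Measures endogenous factor activity through cis-element-driven reporter transcripts in transiently transfected HepG2. Cells are treated 24 h; reporter mRNA is quantified by RT-PCR and capillary electrophoresis; fitting is bidirectional.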

In experiment [15] the target is Nuclear receptor subfamily 1 group I member 3 (Homo sapiens) (UniProt Q14994). Briefly: ATG_CAR_TRANS: Attagene TRANS-FACTORIAL HepG2 Assay for human Constitutive Androstane Receptor (CAR) (AID 2282969; active = hit-call score of the fitted dose curve at least 0.9, where 1 is the maximum;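 also: activators raise reporter mRNA above DMSO so AC50 marks induction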). The following applies: HepG2 Attagene TRANS-FACTORIAL CAR reporter. The method in brief: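 Signal is reporter mRNA induction relative to DMSO, measured 24 h after dosing by RT-PCR with fluorescent primer extension and capillary electrophoresis. Human HepG2 liver cells carried transiently transfected chimeric NR-Gal4/GAL4-UAS reporter constructs.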
Sequence of Nuclear receptor subfamily 1 group I member 3 (Homo sapiens) (Q14994 whole entry, looked up, the tested form may be a part): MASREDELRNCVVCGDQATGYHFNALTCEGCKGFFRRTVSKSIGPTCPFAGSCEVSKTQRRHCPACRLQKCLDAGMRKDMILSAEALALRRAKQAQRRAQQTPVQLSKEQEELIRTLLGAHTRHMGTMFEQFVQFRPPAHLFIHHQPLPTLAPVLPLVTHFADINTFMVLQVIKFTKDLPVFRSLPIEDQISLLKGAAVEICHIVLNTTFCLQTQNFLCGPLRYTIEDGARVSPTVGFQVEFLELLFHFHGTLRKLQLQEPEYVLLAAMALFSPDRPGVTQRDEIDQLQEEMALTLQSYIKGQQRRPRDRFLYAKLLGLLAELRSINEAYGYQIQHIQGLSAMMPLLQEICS

Experiment [16] addresses Estrogen receptor (Homo sapiens) (UniProt P03372). Briefly: ATG_ERa_TRANS: Attagene TRANS-FACTORIAL HepG2 Assay for human Estrogen Receptor alpha (ERa) (AID 2282970; active = hit-call score of the fitted dose curve at least 0.9, where 1 is the maximum). Particulars: HepG2 Attagene TRANS ERa GAL4 reporter, mRNA. The method in brief: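 Transfected HepG2 cells carrying GAL4-UAS-driven reporter units were dosed for 24 hours. Total RNA was reverse-transcribed, reporter sequences PCR-amplified, FAM-labelled, HpaI-digested and resolved by capillary electrophoresis. Increases over DMSO control defined activity.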

The target in experiment [17] is X-box-binding protein 1 (Homo sapiens) (UniProt P17861). Briefly: ATG_Xbp1_CIS: Attagene CIS-FACTORIAL HepG2 Assay for human X-box Binding Protein 1 (XBP1) (AID 2282972). Particulars: HepG2 XBP1 cis-element reporter, Attagene multiplex; actives raise or lower the signal. In a few lines:
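Human hepatoma HepG2, cis-element reporter system, 24 h treatment; mRNA quantified by RT-PCR/CE fluorescence; fit relative to DMSO.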

The nature of experiment [18]: ATG_GAL4_TRANS: Attagene TRANS-FACTORIAL HepG2 Assay for GAL4 (Internal Marker) (AID 2282976; active = hit-call score of the fitted dose curve at least 0.9, where 1 is the maximum). Particulars: HepG2 Attagene TRANS GAL4 internal marker reporter. In a few lines: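 Fluorescence from capillary electrophoresis of labelled RT-PCR products quantifies reporter mRNA induction after 24 h dosing of HepG2 cells carrying transfected GAL4-UAS reporter transcription units. Vehicle DMSO serves as baseline.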

Experiment [19] in a line: ATG_M_19_TRANS: Attagene TRANS-FACTORIAL HepG2 Assay for M19 Transcription Factor (Internal Marker) (AID 2282974; active = hit-call score of the fitted dose curve at least 0.9, where 1 is the maximum). Particulars: HepG2 Attagene TRANS-FACTORIAL M19 internal marker reporter. In a few lines: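 Using RT-PCR and capillary electrophoresis, reporter mRNA from transiently transfected human HepG2 cells was quantified following 24 h exposure; activity was fitted in the positive direction against DMSO.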

The term AC50 denotes the concentration giving half of the maximal activity seen.

Records with an inconclusive call do not appear. Calls of active or inactive are those of the source. The calls were made as follows, unless noted: active = hit-call score of the fitted dose curve at least 0.9, where 1 is the maximum; inactive = score below 0.9.

Sequence of X-box-binding protein 1 (Homo sapiens) (P17861 whole entry, looked up): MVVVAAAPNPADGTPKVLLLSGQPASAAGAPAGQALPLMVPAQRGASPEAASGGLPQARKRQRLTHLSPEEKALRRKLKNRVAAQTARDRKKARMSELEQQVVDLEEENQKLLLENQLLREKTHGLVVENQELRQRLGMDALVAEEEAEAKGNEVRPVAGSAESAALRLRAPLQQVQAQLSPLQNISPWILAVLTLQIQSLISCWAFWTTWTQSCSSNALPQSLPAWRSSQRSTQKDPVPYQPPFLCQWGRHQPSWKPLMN
Sequence of Estrogen receptor (Homo sapiens) (P03372 whole entry, looked up, the tested form may be a part): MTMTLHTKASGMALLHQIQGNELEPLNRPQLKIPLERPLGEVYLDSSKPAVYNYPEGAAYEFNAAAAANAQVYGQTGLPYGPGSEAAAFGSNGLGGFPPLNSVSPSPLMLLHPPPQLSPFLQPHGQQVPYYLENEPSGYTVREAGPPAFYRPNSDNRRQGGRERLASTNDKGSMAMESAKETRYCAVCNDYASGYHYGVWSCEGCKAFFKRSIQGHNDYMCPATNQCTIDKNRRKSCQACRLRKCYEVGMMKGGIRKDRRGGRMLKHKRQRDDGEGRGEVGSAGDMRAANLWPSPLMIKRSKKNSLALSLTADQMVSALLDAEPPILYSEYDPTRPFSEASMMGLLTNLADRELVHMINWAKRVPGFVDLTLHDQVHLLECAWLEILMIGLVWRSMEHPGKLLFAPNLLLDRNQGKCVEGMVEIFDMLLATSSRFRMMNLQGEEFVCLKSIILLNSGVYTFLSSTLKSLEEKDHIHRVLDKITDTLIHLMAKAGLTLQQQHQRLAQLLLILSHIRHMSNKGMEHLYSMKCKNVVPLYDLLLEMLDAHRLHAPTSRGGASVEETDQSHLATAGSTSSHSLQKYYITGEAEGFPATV
Sequence of Signal transducer and activator of transcription 3 (Homo sapiens) (P40763 whole entry, looked up): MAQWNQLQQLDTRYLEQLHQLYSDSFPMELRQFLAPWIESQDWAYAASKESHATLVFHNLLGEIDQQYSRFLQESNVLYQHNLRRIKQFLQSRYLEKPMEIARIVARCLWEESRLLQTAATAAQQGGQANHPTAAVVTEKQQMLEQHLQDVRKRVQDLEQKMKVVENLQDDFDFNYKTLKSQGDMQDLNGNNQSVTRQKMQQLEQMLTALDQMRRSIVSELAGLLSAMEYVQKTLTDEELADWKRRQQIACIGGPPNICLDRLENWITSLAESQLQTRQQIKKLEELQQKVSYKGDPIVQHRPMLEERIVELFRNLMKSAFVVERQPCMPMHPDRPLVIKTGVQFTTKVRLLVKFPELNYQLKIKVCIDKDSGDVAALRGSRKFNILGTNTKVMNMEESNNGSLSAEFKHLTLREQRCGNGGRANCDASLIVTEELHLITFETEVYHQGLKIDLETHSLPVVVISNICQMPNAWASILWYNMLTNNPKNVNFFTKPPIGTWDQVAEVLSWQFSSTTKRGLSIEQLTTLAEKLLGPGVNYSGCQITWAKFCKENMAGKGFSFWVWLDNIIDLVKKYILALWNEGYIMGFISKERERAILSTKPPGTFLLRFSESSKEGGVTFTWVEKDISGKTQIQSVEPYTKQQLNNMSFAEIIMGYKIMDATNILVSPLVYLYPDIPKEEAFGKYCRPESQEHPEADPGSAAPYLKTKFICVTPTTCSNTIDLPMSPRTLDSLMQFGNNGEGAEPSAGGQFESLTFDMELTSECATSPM

`CCCCCCCCn1sc(Cl)c(Cl)c1=O`: the outcome in experiment [1], in experiment [2], in experiment [4], in experiment [5], in [6] and in experiment [7] was inactive. Further, the result in experiment [9], in experiment [11], in [12], in [13], in experiment [14] and in experiment [15] was inactive. Moreover, the molecule was classed as inactive in experiment [16], in experiment [17] and in experiment [18]. Besides, the results for the concentration at half-maximal activity (AC50) in [3], in experiment [8] and in experiment [10] were 4.27 µM (active), 14.5 µM (active) and 8.12 µM (active), respectively.
Regarding `Cc1ccc(O)c(-n2nc3ccccc3n2)c1`, the outcome in experiment [1], in experiment [2], in [5], in experiment [6], in experiment [7] and in experiment [8] was inactive. Moreover, the molecule was called inactive in experiment [9], in experiment [10], in [11], in experiment [12], in experiment [13] and in experiment [14]. In addition, the molecule was called inactive in experiment [15] and in [17]. The AC50 in experiment [3] was 12.2 µM (active); in [4] it was 13.5 µM (active); in experiment [16], 13.4 µM (active).
Regarding `CN(C)C(C)(C)CO`, the outcome in [1], in experiment [2], in experiment [3], in [4], in experiment [5] and in experiment [6] was inactive. Further, the call in [7], in experiment [8], in experiment [9], in experiment [10], in [11] and in experiment [12] was inactive. Moreover, the outcome in experiment [13], in experiment [14], in experiment [16], in experiment [17], in experiment [19] and in [18] was inactive.
Turning to `CCOC(=O)C1CC(=O)C(=C(O)C2CC2)C(=O)C1` (stereo not drawn), the result in [1], in experiment [2], in [4], in experiment [5], in [6] and in experiment [7] was inactive. Further, the result in [8], in [9], in [10], in experiment [11], in experiment [12] and in [13] was inactive. The result in experiment [17] and in experiment [18] was inactive. The AC50 in experiment [3] is 77.3 µM (active).

These data come from PubChem BioAssay (EPA / NIEHS).
